Experimental data taken from PubChem BioAssay AID2314 (National Center for Advancing Translational Sciences (NCATS), 2010).
In all, about 300,000 compounds went through this assay and about 37,000 (12%) were called active. For the sample, actives were picked, then their nearest neighbours and some compounds at random. Unmarked numbers belong to inactive results. Cut-off read from the data, not from the text of the source: active = max response mostly above about 13% (no sharp cut-off); inactive = mostly below about 14%.

test: Cycloheximide Counterscreen for Small Molecule Inhibitors of Shiga Toxin; conditions: cell reporter, cycloheximide protein synthesis inhibition counterscreen; hits give high values; note: read at 38.3 µM for the half of the compounds with a filed dose; 0% is about no effect

SMILES	max response
COc1ccc(S(=O)(=O)Nc2ccc3oc(C)c(C(C)=O)c3c2)cc1	-0.324%
Cc1cc(O)c(NC(=O)c2ccc(C)c([N+](=O)[O-])c2)cc1C	40.4% (active)
Cc1nnc(Sc2nc3c(c(=O)[nH]c(=O)n3C)n2Cc2ccccc2)s1	-5.79%
COc1ccc(CNC(=O)C(c2ccc(O)cc2)N(Cc2ccco2)C(=O)c2snc(C(N)=O)c2N)cc1 (centres undefined)	2.14%
O=C1CCN(CCCc2ccccc2)CCN1CCO	-4.59%
Cc1cccc(NC(=O)COc2ccccc2C)n1	47.9% (active)
CC(Oc1cc2oc(=O)c3c(c2cc1Cl)CCCC3)C(=O)NCc1ccncc1 (centres undefined)	-1.94%
COc1ccc2oc(C(=O)NCC(Cc3ccccc3)N(C)C)c(C)c2c1 (centres undefined)	12% (active)
CC1CN(CCCOc2ccccc2-c2ccccc2)CC(C)O1 (centres undefined)	-3.01%
COc1ccc(CC(=O)Nc2c(C(N)=O)oc3ccccc23)cc1	-1.28%
FC(F)(F)c1ccc(CN2C[C@@H]3C(c4ccccc4)C4(c5ccccc5)CC3(C4)[C@H]2c2ccccc2)cc1 (some centres undefined)	-2.46%
CC/C(=N\NC(=O)c1ccccc1O)c1c(O)n(Cc2ccccc2)c(=O)[nH]c1=O	23% (active)
CC(C)=CCN1CCN(Cc2ccc(Oc3ncccn3)cc2)CC1CCO (centres undefined)	-1.38%
CCOc1cc(/C=C2\SC(N3CCCC(C)C3)=NC2=O)ccc1O (centres undefined)	36.5% (active)
Cc1ccc(-c2nnc(SC(C)C#N)n2N)cc1 (centres undefined)	5.06%
c1ccc(-c2cn3cccnc3n2)cc1	15.7% (active)
CC(NC(=S)NC1CCCCC1)C(c1ccccc1)N1CCOCC1 (centres undefined)	0.505%
Cc1ccc(Oc2nc(-c3ccccn3)nc3ccccc23)cc1	25% (active)
Cc1cccc(N2C(=O)N3[C@H](c4ccc(F)cc4)[C@@H]4C(=O)N(C5CCCCC5)C(=O)[C@@H]4[C@]3(Cc3ccccc3)C2=O)c1	1.33%
Cc1ccc(C)c(NC(=S)NNC(=S)Nc2ccc(C(C)C)cc2)c1	31% (active)
CCOC(=O)c1c(NC(=O)C2CC=CCC2C(=O)O)sc(C)c1CC (centres undefined)	-3.33%
COC(=O)C(C(=O)Nc1cccc(C)n1)C1CCCCCC1 (centres undefined)	0.569%
COc1ccc2c(Cl)c(-c3nnco3)sc2c1	0.855%
CC(=O)Nc1ccc(N2C(=O)CC(Sc3nccc(C)n3)C2=O)cc1 (centres undefined)	-0.348%

SMILES	max response
COc1ccc(OCC(O)CN(C)C(=O)C(C)Oc2ccccc2)cc1 (centres undefined)	-1.78%
CC(Sc1nc(-c2ccccc2)cc(C(F)(F)F)n1)C(=O)Nc1ccc2c(c1)OCO2 (centres undefined)	-1.84%
OC(CNCC1CCCO1)Cn1c2ccc(Br)cc2c2cc(Br)ccc21 (centres undefined)	-6.3%
CC[C@]1(c2ccccc2OC)C(=O)N(C(=O)OC)N1C(=O)OC	29.1% (active)
CSc1cccc(NC(=S)N(C(C)C)C(C)c2ccccn2)c1 (centres undefined)	9.01%
COc1ccc(CC(=O)NCC(=O)N/N=C/c2cc(Br)ccc2OC)cc1	-1.85%
O=C(Nc1ccccc1)OCc1cc(-c2ccc(Cl)cc2)on1	-2.77%
COc1ccc(C2CC(c3ccccc3)=NN2C(=O)COC(=O)COc2ccccc2)cc1 (centres undefined)	2.88%
CC(C)CNS(=O)(=O)c1ccc(CCC(=O)NCc2ccc(Cl)cc2)cc1	-1.7%
COc1ccc(/C=N/NC(=O)c2ccc3c(c2)OCCO3)c(OC)c1	56% (active)
CSc1ccc(S(=O)(=O)N2CCC(C(=O)NCCc3ccccc3)CC2)cc1	0.47%
COc1ccc(Cl)cc1C(=O)NCc1cn(C)nc1C	-4.09%
CCOc1ccc(NC(=O)C(C)N2C(=O)c3ccccc3C2=O)cc1 (centres undefined)	-2.64%
CC(C)CN(CC(C)C)C(=O)CN1c2cccc3cccc(c23)S1(=O)=O	0.92%
COCC1CCN(C(=O)C2CCC(=O)N(Cc3cccc(C(F)(F)F)c3)C2)CC1 (centres undefined)	29.7% (active)
COCCNC(=O)CN(Cc1ccco1)C(=O)CCC(=O)Nc1nccs1	-7.71%
Cc1ccc(F)cc1NC(=O)N1CCCN(c2ccc(C(F)(F)F)cn2)CC1	-0.488%
COc1ccc(-c2[nH]ncc2CN(Cc2nccn2C)C(C)C)cc1F	0.417%
COc1ccccc1-n1nnnc1S(=O)(=O)Cc1ccc(Cl)cc1	16.8% (active)
COC(=O)c1ccc(C(NC(=O)OCc2ccccc2)/C(F)=C/[C@@H](C)C(=O)O)cc1 (some centres undefined)	6.37%
Cc1ccccc1-n1c(C)cc(/C=N/NC(=O)c2ccc(CN3CCOCC3)cc2)c1C	1.39%
COc1cc(OC)c(-n2cc(-c3ccc(Cl)cc3)[nH]c2=O)cc1Cl	0.883%
O=S(=O)(NCc1ccco1)c1cnc(Cl)c(Cl)c1	-2.82%
CC(=O)c1ccc(S(=O)(=O)N2CCN(C(=O)/C=C/c3ccc4ccccc4n3)CC2)cc1	-1.24%

SMILES	max response
CCOc1ccc(CN(C)C(=O)c2ccc(=O)[nH]c2)cc1	-4.67%
COc1ccc(NC(=O)Nc2ccc3nsnc3c2)cc1	49.2% (active)
O=C(c1c(F)cccc1Cl)N1CCN(S(=O)(=O)c2ccc3c(c2)OCCCO3)CC1	-1.76%
Cc1cc(C)cc(NC(=O)N(C)Cc2ccccc2)c1	4.9%
c1ccc(NCc2cccc3ccccc23)nc1	9.29%
CN1C/C(=C/c2cccs2)C(=O)/C(=C\c2cccs2)C1	35.9% (active)
CC(C)[C@H](NC(=O)N1c2ccccc2NC(=O)[C@@H]1C(C)C)C(=O)N[C@H](C(=O)O)c1ccccc1	5.5%
O=C(CN1CCN(S(=O)(=O)c2ccc(Br)cc2)CC1)Nc1ccccc1C(=O)c1ccccc1	-0.92%
COC(=O)c1sccc1NC(=O)c1csc2c1CCCC2	11.4%
Cc1sc2ncn(CC(=O)NCCCC(=O)N(C)Cc3ccccc3)c(=O)c2c1C	0.104%
CCC1C(=O)c2ccccc2N(C)C1=O (centres undefined)	-0.886%
O=Cc1ccc(OCc2cn3ccccc3n2)cc1	31.8% (active)
COC(=O)c1cc(NS(=O)(=O)c2ccc3c(c2)c(=O)n(C)c(=O)n3C)cc(C(=O)OC)c1	-10.6%
CN(Cc1nc2ccccc2s1)C(=O)c1ccc(F)cc1	14.2%
CCOc1ncccc1C(=O)OCc1cn2cc(Cl)ccc2n1	9.62%
O=C(CSCC(=O)Nc1cccc([N+](=O)[O-])c1)Nc1ccccc1	7.14%
CSc1ccccc1OCc1cc(C(=O)N2C[C@H]3CC[C@H]2C3)no1	45.3% (active)
Cc1ccc(N(CC(=O)Nc2cc(C)cc(C)c2)S(=O)(=O)c2cccc3nonc23)cc1	-2.6%
COc1ccccc1C(=O)Nc1ccnn1C1CCN(C(=O)C(C)(C)C)CC1	2.22%
Nc1ccc(Nc2ccccc2)cc1	-1.73%
COc1ccc(C(=O)NCCc2ccc(S(N)(=O)=O)cc2)cc1OC	9.83%
O=C(Nc1cccc(-c2nc3ccccc3[nH]2)c1)c1ccc(C(=O)Nc2cccc(-c3nc4ccccc4[nH]3)c2)cc1	48.3% (active)
CCOCCCNC(=O)c1cc2c(=O)n3ccccc3nc2s1	30.4% (active)
CC1(C)C=C2[C@H]3CC[C@@H]4[C@@]5(C)CCC(=O)C(C)(C)[C@@H]5CC[C@@]4(C)[C@]3(C)CC[C@@]2(C(=O)O)CC1	4.36%

SMILES	max response
O=C(OCc1ccc(-c2ccccc2)cc1)c1cccc(O)c1	57.7% (active)
Cc1ccc2cc(C)c(N3CCN(c4ccc(F)cc4)CC3)nc2c1	10.1%
C[C@H]1CCC(=O)N([C@H](CSc2ccccc2)Cc2ccccc2)CC1	6.38%
O=C(NCCc1ccccc1)c1ccc(NC2=NC3CS(=O)(=O)CC3S2)cc1 (centres undefined)	3.38%
O=C(O)C1CC=CCC1C(=O)Nc1ccccc1C(=O)N1CCN(c2ccccc2)CC1 (centres undefined)	-3.82%
Cc1onc(-c2ccccc2)c1C(=O)N1CCN(S(=O)(=O)c2ccccc2C(F)(F)F)CC1	10.2%
S=C(NCCc1ccccc1)NCc1ccccc1Cl	2.05%
O=C(CCC(=O)NNc1nc2ccccc2c2nc(-c3ccccc3)nn12)NCCCN1CCCC1=O	10.3%
CCC1SC2=NCCN2C1(O)c1ccc(Cl)cc1 (centres undefined)	-0.782%
Cc1cc(-c2ccc(/C=N/n3cnnc3)o2)c([N+](=O)[O-])cc1C	12.6%
CSc1ncc(C(=O)Nc2ccc(C)cc2C)c(C)n1	2.97%
COc1cc(/C=N\NC(=O)CNC(=O)c2cccc([N+](=O)[O-])c2)ccc1O	2.84%
COc1cccc(C(O)c2nc3ccccc3n2C)c1 (centres undefined)	-2.8%
Cc1cccc(C)c1NC(=O)c1ccc(CN2CCc3ccccc3C2)cc1	-1.05%
NS(=O)(=O)c1cc(C(=O)NCCOc2ccccc2)c(Cl)cc1Cl	-1.96%
O=C(N/C(=C/c1ccc(Cl)cc1)C(=O)N1CCCCC1)c1ccco1	-0.943%
Cc1cc(C(=O)NCCCc2ccccc2)no1	13.1% (active)
O=C(CCC(=O)N1CCCC1)Nc1ccc([N+](=O)[O-])cc1	-2.89%
CCOc1cc(/C=C/c2nc3ccccc3c(=O)[nH]2)cc(Br)c1OC	2.32%
O=C(Cc1c[nH]c2ccccc12)OCCOC(=O)Cc1c[nH]c2ccccc12	-4.53%
COc1cc(C(=O)OCC(=O)NC(C)CCc2ccccc2)cc(OC)c1OC (centres undefined)	-8.18%
COC(=O)c1sc(N2CCN(Cc3ccccc3)CC2)nc1N	-1.52%
